LASV entry inh: inhibitors of Lassa virus binding or cell entry. Lassa virus pseudotype entry inhibition, cell reporter. 300,000 tested, 1.2% active. Potency, µM (top dose mostly 37.9 µM), hits mostly inhibitors. AID 540256; calls by dose curve; tested in HEK293 cells; note: nearly all actives have a fitted effect of over 50% in size
Vaccinia Venus: vaccinia inhibition (Venus reporter). AID 720580. Vaccinia virus Venus reporter expression, fluorescence. 330,000 tested, 0.46% active. Potency, µM (series often up to 36.5 µM), usual class: inhibitors; calls by dose curve; tested in A549 cells; note: nearly all actives have a fitted effect of over 30% in size
VACV mCherry inh: inhibitors of vaccinia virus infection (mCherry reporter signal). AID 720579. 310,000 tested, 0.63% active. Vaccinia virus mCherry reporter infection, fluorescence. Potency, µM (highest dose often 36.5 µM), hits mostly inhibitors; calls by dose curve; tested in A549 cells; note: nearly all actives have a fitted effect of over 35% in size
Marburg entry inh: Marburg virus entry inhibition; Marburg virus pseudotyped entry inhibition, cell reporter; Potency, µM (titrated, usually from 37.8 µM), actives largely listed as inhibitors; 300,000 tested, 1.8% active; AID 540276; calls by dose curve; tested in HEK293 cells
HCMV inh: inhibitors of human cytomegalovirus. 410,000 tested, 4.5% active. activity change, negative = inhibition, % at 57.5 µM. HFF cells, HCMV-luciferase reporter, 72 h; active compounds read low; in the data active = activity change below about -60%; inconclusive = no clear call, values can overlap the other calls; inactive = above about -39%
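Human foreskin fibroblasts infected with luciferase-reporter HCMV at MOI 1 PFU/cell, compounds at two doses. Luciferase measured 72 h post infection; normalized to buffer-only basal and Salinomycin (10uM) controls.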
HCV inh: inhibitors of hepatitis C virus infection. 340,000 tested, 3.4% active. Huh7.5.1 HCVcc-Cre infection, luciferase reporter, 44 h. Potency, µM (series often up to 41.8 µM), actives largely listed as inhibitors; active = well fitted inhibition curve with a large enough effect; inconclusive = small, poorly fitted or top-dose-only effect, or another doubt; inactive = no such curve, though single readings can be large or run the other way
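Cells (1,000/well) were plated 4 h before compound, then infected with HCVcc-Cre virus (~0.5 moi). After 44 h further culture, infection was read as luciferase luminescence following a 15 min substrate incubation at room temperature.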
Of the large screens only hits and unclear results are named; the others gave an inactive call. Most compounds without a hit are left out; they make up all but 7.8% or so of the library.

Cc1cc(C)cc(Cn2ncc(Cl)c(Cl)c2=O)c1	LASV entry inh inconclusive, Marburg entry inh 11µM, HCMV inh -84, HCV inh inconclusive
Cc1ccc(OCCNC(=O)c2cncc(Br)c2)cc1C	Vaccinia Venus inconclusive, VACV mCherry inh inconclusive, HCMV inh -107.3
N#C/C(=C/c1cn(-c2ccccc2)nc1-c1cccc(OCc2ccccc2)c1)C(=O)NCCCn1ccnc1	LASV entry inh inconclusive, Vaccinia Venus inconclusive, Marburg entry inh 11µM, HCV inh inconclusive
O=c1c(Cl)c(Cl)cnn1Cc1nnc(-c2ccc(Cl)cc2)o1	LASV entry inh inconclusive, Vaccinia Venus inconclusive, VACV mCherry inh inconclusive, Marburg entry inh inconclusive, HCMV inh inconclusive, HCV inh 10µM
CN(CC(=O)Nc1ccc(Cl)cc1)C(=O)c1sccc1-c1ccccc1	HCV inh 12.6µM (no result: LASV entry inh, Vaccinia Venus, VACV mCherry inh, Marburg entry inh)
Cc1[nH]c(C)c2c(=O)n(Cc3ccc(Cl)cc3)ncc12	HCMV inh inconclusive (no result: LASV entry inh, Vaccinia Venus, VACV mCherry inh, Marburg entry inh)
CC(=O)c1ccc(N(C(=O)c2ccco2)C(C(=O)NC2CCCC2)c2cccs2)cc1 (stereo not drawn)	HCMV inh inconclusive (no result: LASV entry inh)
Cc1cc(N2CCC(C)CC2)n2nc(C)c(-c3ccccc3)c2n1	none (no result: Vaccinia Venus, VACV mCherry inh)
CCS(=O)(=O)c1ccc2oc(SCC(=O)NCCc3ccccc3)nc2c1	Vaccinia Venus inconclusive, VACV mCherry inh 13µM, Marburg entry inh inconclusive
Cc1ccc(-n2nc(C)c3c(C)c(CCC(=O)NCc4ccccc4Cl)c(C)nc32)cc1	none (no result: HCV inh)
CCC12C=C(C=Cc3ccccc3)C(CC)(C1)C(c1ccccc1)CC2=O (stereo not drawn)	none (no result: LASV entry inh, Vaccinia Venus, VACV mCherry inh, HCMV inh, HCV inh)
O=C1COc2cc(S(=O)(=O)CCC(=O)NC3CCCCC3)c(Cl)cc2N1	none (no result: Marburg entry inh, HCV inh)
COc1ccc2nc(NC(=O)c3cccc(OCc4c(C)noc4C)c3)sc2c1	LASV entry inh inconclusive, Vaccinia Venus inconclusive, VACV mCherry inh inconclusive, Marburg entry inh inconclusive, HCV inh 0.355µM
O=C(c1ccco1)N1CCN(c2ncnc3c2nnn3Cc2ccccc2Cl)CC1	HCV inh inconclusive
O=C1NC[C@@H](CCCCN2CCN(CCc3ccccc3)C(=O)C2=O)N(CCC2CCCCC2)C1=O	none (no result: LASV entry inh, Marburg entry inh, HCV inh)
O=C(CSc1nc2c([nH]c3ccccc32)c(=O)n1-c1cccc(C(F)(F)F)c1)N1CCc2ccccc21	none (no result: Marburg entry inh, HCV inh)
COc1cc(/C=N/Nc2nc(C)cc(C)n2)ccc1OC(=O)c1ccco1	LASV entry inh inconclusive
Cc1cccc(Cn2c(CNS(=O)(=O)c3ccc4c(c3)CCCC4)nc3cccnc32)c1	none (no result: Marburg entry inh, HCV inh)
COc1ccc(OC[C@@H]2CC3[C@@H](CC[C@@H](C)[C@H]3c3ccc(Br)cc3)C(=O)O2)cc1 (stereo partly drawn)	LASV entry inh inconclusive (no result: Vaccinia Venus, VACV mCherry inh, HCMV inh, HCV inh)
COC(=O)N[C@@H](C=Cc1ccccc1)C(C(=O)OC)=C(C)NCc1ccccc1	none (no result: LASV entry inh, Vaccinia Venus, VACV mCherry inh, HCMV inh, HCV inh)
CCOc1ccc(-n2nc3ccc(N)cc3n2)cc1	HCMV inh -93 (no result: LASV entry inh, Vaccinia Venus, VACV mCherry inh, Marburg entry inh)
CCCNC(=O)c1ccc(-c2nc3ccccc3s2)s1	LASV entry inh inconclusive, Marburg entry inh 3.55µM, HCV inh inconclusive
O=C1[C@H]2[C@@H]3[C@@H](O)[C@H](O)CC(=NOCc4ccccc4)[C@H]3CC[C@H]2C(=O)N1C1CCCCC1	LASV entry inh inconclusive (no result: Vaccinia Venus, VACV mCherry inh, HCMV inh, HCV inh)
COc1ccc(C2=Nn3c(nnc3-c3ccccc3OC)SC2)cc1OC	LASV entry inh inconclusive, VACV mCherry inh inconclusive, Marburg entry inh inconclusive, HCMV inh -96.9, HCV inh inconclusive
Cc1nn(C)cc1C(=O)/C=C/c1ccc([N+](=O)[O-])cc1	LASV entry inh inconclusive, Marburg entry inh inconclusive, HCV inh 22µM
CCOc1ccc(-c2cc3nc(C4CCN(C(=O)OC(C)(C)C)CC4)c(C(=O)Nc4cc(OC)ccc4OC)cn3n2)cc1	Marburg entry inh inconclusive (no result: HCV inh)
CN1CCC(NCCC(c2ccc(F)cc2)c2ccc(Cl)cc2)CC1 (stereo not drawn)	LASV entry inh inconclusive, Vaccinia Venus 11µM, VACV mCherry inh inconclusive, Marburg entry inh inconclusive, HCMV inh -97, HCV inh 2µM
CNc1cccc2c1C(=O)c1ccccc1C2=O	LASV entry inh inconclusive, HCV inh 12.6µM
O=S(=O)(Nc1ccc2c(c1)nc1n2CCN(Cc2ccccc2)C1)c1ccccc1	HCMV inh -96.1, HCV inh 5.62µM (no result: Vaccinia Venus, VACV mCherry inh)
O=C(C=Cc1ccccc1O)c1ccccc1O	Marburg entry inh inconclusive, HCV inh inconclusive
COc1ccc(/C=C2\SC(=S)N(CCCC(=O)N3CCOCC3)C2=O)cc1	Vaccinia Venus inconclusive, VACV mCherry inh inconclusive, Marburg entry inh inconclusive, HCMV inh inconclusive
COc1ccccc1-c1c(C)nn2c(N3CCOCC3)cc(C)nc12	HCV inh inconclusive (no result: LASV entry inh, Vaccinia Venus, VACV mCherry inh, Marburg entry inh)
CCOC(=O)N1CCN(S(=O)(=O)c2ccc(C(=O)NNc3nc4c(C)cc(C)cc4s3)cc2)CC1	LASV entry inh inconclusive, Vaccinia Venus inconclusive, VACV mCherry inh 10µM, Marburg entry inh inconclusive, HCMV inh -103.7, HCV inh 11.2µM
CSc1ncccc1C(=O)N1CCCC(C(=O)c2ccc3ccccc3c2)C1 (stereo not drawn)	LASV entry inh 11µM, Marburg entry inh inconclusive, HCV inh inconclusive
CCOc1ccccc1NC(=O)Cn1cnc2c1c(=O)n(C)c(=O)n2C	none (no result: Marburg entry inh, HCV inh)
Cc1nnsc1C(=O)N/N=C/c1ccc(OC(F)(F)F)cc1	LASV entry inh inconclusive, HCMV inh -60.5
O=C(O)CSCC(=O)N1CCN(c2ncnc3scc(-c4ccccc4)c23)CC1	none (no result: LASV entry inh, Vaccinia Venus, VACV mCherry inh, Marburg entry inh)
CCOC(=O)C1CCCN(S(=O)(=O)c2ccc3[nH]c(=O)oc3c2)C1 (stereo not drawn)	none (no result: HCV inh)
CSc1ncccc1C(=O)N1CCN(S(=O)(=O)c2ccc3ccccc3c2)CC1	HCMV inh -83, HCV inh inconclusive (no result: LASV entry inh, Vaccinia Venus, VACV mCherry inh, Marburg entry inh)
Cc1sc2ncnc(N3CCN(S(=O)(=O)c4ccccc4)CC3)c2c1C	HCV inh 11µM (no result: HCMV inh)
Clc1ccc(OCCN2CCN(c3ncnc4sccc34)CC2)cc1	LASV entry inh inconclusive, Marburg entry inh inconclusive, HCMV inh inconclusive, HCV inh 0.32µM (no result: Vaccinia Venus, VACV mCherry inh)
CC(C)(C)C(=O)N1CCN(c2ncnc3scc(-c4ccccc4)c23)CC1	LASV entry inh inconclusive, Marburg entry inh inconclusive, HCMV inh -69.8, HCV inh inconclusive
COc1ccc(-c2nc3nc(C)cc(Nc4cccc(C(F)(F)F)c4)n3n2)cc1	none (no result: HCV inh)
COc1cccc2c1OC[C@@H](CO)[C@H]2N(C)C(=O)Nc1ccccc1	none (no result: Vaccinia Venus, VACV mCherry inh)
CC1CCCCC1NC(=S)NC(=O)c1sc2ccccc2c1Cl (stereo not drawn)	none
Cn1c(=O)c2cc(NC(=S)NC3CCCCC3)ccc2n1Cc1cccc(C(F)(F)F)c1	HCMV inh -71 (no result: LASV entry inh, Marburg entry inh, HCV inh)
Cn1c(=O)[nH]c2nnc(-c3ccc(Cl)c(Cl)c3)nc2c1=O	LASV entry inh 10µM, Marburg entry inh inconclusive
S=C1NC2=C(CCCC2)C2(CCCCC2)N1	none (no result: VACV mCherry inh)
O=C(Nc1ccc(OC(F)(F)F)cc1)C(NS(=O)(=O)c1cccc2nsnc12)c1ccccc1 (stereo not drawn)	LASV entry inh inconclusive, Marburg entry inh inconclusive (no result: HCV inh)
CC1(C(=O)Nc2ccc(Cl)c(Cl)c2)CCN1Cc1cc2ccccc2o1 (stereo not drawn)	none (no result: LASV entry inh, Marburg entry inh, HCV inh)
CON(C)S(=O)(=O)c1cccc(C(=O)Nc2ccc(S(=O)(=O)NC3=NCCCCC3)cc2)c1	HCMV inh inconclusive, HCV inh inconclusive
N#Cc1nccnc1S(=O)(=O)c1cccs1	HCMV inh -97.0

From PubChem BioAssay
